WT yeast gro inh: growth inhibition of WT yeast, mitochondrial fusion screen. mitochondrial fusion phenotypic screen, WT strain. inhibition, % at 10 µM. 190,000 tested, 2.1% active. AID 1362; in the data active = inhibition above about 58%; tested in S. cerevisiae
SKKanGAS inh: blocks kanamycin growth of S. pyogenes SKKanGAS strain. inhibition, % at 7.5 µM. 300,000 tested, 1.3% active. AID 1662. BacTiter-Glo, 6 h;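 active = mean replicate score, as percent of positive control median, at least 50; inconclusive = mean below 50 but one replicate at or above 50; inactive = mean and every replicate below 50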;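 also: strain carries kanamycin resistance gene driven by streptokinase promoter and grows in 40 µg/ml kanamycin; loss of luminescence reflects streptokinase promoter inhibition or plain growth inhibition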
PHOSPHO1 inh: PHOSPHO1 (human) inhibition | Q8TCT1 | recombinant PHOSPHO1, absorbance phosphatase assay | inhibition, % at 13.3 µM | 290,000 tested, 1.1% active | AID 1565; in the data active = inhibition above about 60%
Target sequence (Q8TCT1 whole entry, looked up): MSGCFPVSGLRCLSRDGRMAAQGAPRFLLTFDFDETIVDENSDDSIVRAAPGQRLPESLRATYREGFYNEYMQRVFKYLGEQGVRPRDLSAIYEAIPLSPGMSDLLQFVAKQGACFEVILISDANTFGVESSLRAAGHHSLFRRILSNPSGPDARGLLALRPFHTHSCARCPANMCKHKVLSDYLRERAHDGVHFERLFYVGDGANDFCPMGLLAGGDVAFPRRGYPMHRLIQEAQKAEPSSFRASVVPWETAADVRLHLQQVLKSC
Platelet DG rel: modulates dense granule release in human platelets; 300,000 tested, 0.22% active; human platelet-rich plasma, SFLLRN dense granule ATP release, luminescence; inhibition, %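 (compounds screened at 7.5 µM in platelet-rich plasma)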;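 active = mean replicate score, as percent of positive control, at or above 50; inconclusive = mean below 50 but at least one replicate at or above 50; inactive = mean and every replicate below 50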
Rtt109 HAT inh: inhibitors of Candida albicans Rtt109/Vps75 histone acetyltransferase; inhibition, % at 34.9 µM; 330,000 tested, 0.16% active; purified Rtt109/Vps75, ThioGlo CoA-SH fluorescence, 4 h; AID 540336;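 active = inhibition of at least 50% in every replicate; inconclusive = best replicate reaches 50% inhibition but some replicates fall short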
Target sequence (Q5AAJ8 whole entry, looked up): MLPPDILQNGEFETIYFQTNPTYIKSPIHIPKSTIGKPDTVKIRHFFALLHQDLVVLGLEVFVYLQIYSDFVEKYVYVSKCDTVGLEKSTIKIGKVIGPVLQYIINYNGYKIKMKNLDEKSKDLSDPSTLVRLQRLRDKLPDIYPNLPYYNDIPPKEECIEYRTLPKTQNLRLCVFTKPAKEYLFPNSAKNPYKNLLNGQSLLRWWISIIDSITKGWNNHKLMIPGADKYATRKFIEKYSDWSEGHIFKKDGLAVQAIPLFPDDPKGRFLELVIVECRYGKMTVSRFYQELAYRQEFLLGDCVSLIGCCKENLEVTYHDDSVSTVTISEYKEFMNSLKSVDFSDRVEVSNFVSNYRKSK
TPT1 inhibitor: inhibitors of Candida albicans tRNA 2'-phosphotransferase TPT1. recombinant caTPT1, FP RNA substrate dephosphorylation. inhibition, % at 5 µM. 300,000 tested, 0.81% active. AID 1962;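 active = inhibition above the mean of all tested compounds plus 3 SD, set per screening campaign, cut at about 24% in these data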
Hits are given with their value. Only some compounds are listed: those with a hit (about 3.9% of all), similar ones and a draw of the others.

CC(Cl)C(=O)NNc1cccc(Cl)n1 (centres undefined) was read as WT yeast gro inh 58, SKKanGAS inh inactive, PHOSPHO1 inh inactive, Rtt109 HAT inh inactive and TPT1 inhibitor inactive.
Screening O=C1/C(=C\c2ccco2)SC(=S)N1c1ccc(O)cc1 returned WT yeast gro inh inactive, SKKanGAS inh inactive, PHOSPHO1 inh inactive, Platelet DG rel inactive, Rtt109 HAT inh inactive and TPT1 inhibitor inactive.
Cc1ccccc1S(=O)(=O)c1c(C)cc(C)n(CC(C)C)c1=O was read as WT yeast gro inh 68, SKKanGAS inh inactive, PHOSPHO1 inh inactive, Platelet DG rel inactive, Rtt109 HAT inh inactive and TPT1 inhibitor inactive.
Screening Cc1ccc(S(=O)(=O)CNC(=S)c2ccc3ccccc3c2)cc1 returned WT yeast gro inh inactive, SKKanGAS inh 62.4, PHOSPHO1 inh 85.8, Platelet DG rel inactive, Rtt109 HAT inh inactive and TPT1 inhibitor inactive.
`COc1ccc(N2CC(C(=O)Nc3nnc(SCC(=O)NCc4ccco4)s3)CC2=O)cc1` (centres undefined) gave SKKanGAS inh inactive, PHOSPHO1 inh inactive, Platelet DG rel inactive, Rtt109 HAT inh inactive and TPT1 inhibitor inactive.
For O=C(c1ccccc1)N(Cc1ccccc1)c1ccccn1 the results were WT yeast gro inh inactive, SKKanGAS inh inactive, PHOSPHO1 inh inactive, Platelet DG rel inactive, Rtt109 HAT inh inactive and TPT1 inhibitor inactive.
Screening NC(=O)c1ccsc1NC(=O)COC(=O)Cc1cccc2ccccc12 returned WT yeast gro inh 78, SKKanGAS inh inactive, PHOSPHO1 inh inactive, Platelet DG rel inactive, Rtt109 HAT inh inconclusive and TPT1 inhibitor inactive.
O=C1C=C(c2cccc3c2sc2ccccc23)C[C@@H](c2ccc(F)cc2)C1 was read as Rtt109 HAT inh inactive.
O=C(NCCOc1ccccc1)C1=CC=CN2CCS(=O)(=O)N=C12 was read as Rtt109 HAT inh inactive.
Screening COc1ccc2c(c1)Sc1ccccc1N2CCN(C)C returned WT yeast gro inh inactive, SKKanGAS inh inactive, PHOSPHO1 inh inactive, Platelet DG rel inactive, Rtt109 HAT inh inactive and TPT1 inhibitor inactive.
`O=C(CSc1nnc2scc(-c3ccccc3)n12)Nc1nsc(-c2ccccc2)n1` gave WT yeast gro inh inactive, SKKanGAS inh inactive, PHOSPHO1 inh 66.7, Platelet DG rel inactive, Rtt109 HAT inh inactive and TPT1 inhibitor inactive.
For O=C(c1cc(-c2cccs2)nc2ccccc12)N1CCN(c2ccccc2O)CC1 the results were WT yeast gro inh inactive, SKKanGAS inh 68.2, PHOSPHO1 inh inactive, Platelet DG rel inactive, Rtt109 HAT inh inconclusive and TPT1 inhibitor inactive.
O=[N+]([O-])c1ccc(-c2cn3c(n2)SCC3)cc1 was read as SKKanGAS inh inactive, Platelet DG rel inactive and TPT1 inhibitor inactive.
For CCOC(=O)CN1C(=O)/C(=C/c2ccc(Cl)cc2)Oc2ccccc21 the results were SKKanGAS inh inactive, PHOSPHO1 inh inactive, Platelet DG rel inactive, Rtt109 HAT inh inactive and TPT1 inhibitor inactive.
`Cc1cc(S(=O)(=O)N2CCCC2)ccc1OCC(=O)N1CCCCC1` gave SKKanGAS inh inactive, PHOSPHO1 inh inactive, Platelet DG rel inactive, Rtt109 HAT inh inactive and TPT1 inhibitor inactive.
For c1csc(-c2csc3nc(CN4CCOCC4)nc(NCc4ccc5c(c4)OCO5)c23)c1 the results were WT yeast gro inh 64, SKKanGAS inh 57, PHOSPHO1 inh inactive, Platelet DG rel inactive, Rtt109 HAT inh inactive and TPT1 inhibitor inactive.
Screening Cc1ccc(C(=O)CSc2nnc(-c3ccc4[nH]c(C)c(C)c4c3)o2)cc1C returned WT yeast gro inh inactive, SKKanGAS inh inactive, PHOSPHO1 inh 74.2, Platelet DG rel inactive, Rtt109 HAT inh inactive and TPT1 inhibitor inactive.
Screening CCOC(=O)c1c(C)[nH]c(N=Nc2cccc(C)c2)c1C returned WT yeast gro inh 73, SKKanGAS inh inactive, PHOSPHO1 inh inactive, Platelet DG rel inactive, Rtt109 HAT inh inactive and TPT1 inhibitor inactive.
`Cc1onc(-c2ccccc2)c1C(=O)NNC(=S)NC(=O)c1ccc2c(c1)OCO2` gave SKKanGAS inh 98.2, PHOSPHO1 inh inactive, Platelet DG rel inactive, Rtt109 HAT inh inactive and TPT1 inhibitor inactive.
CCN1C(=O)/C(=C2\C=Cc3cc(C)ccc3N2CC)OC1=S was read as WT yeast gro inh inactive, SKKanGAS inh inactive, PHOSPHO1 inh inactive, Platelet DG rel inactive, Rtt109 HAT inh inactive and TPT1 inhibitor inactive.
`CCn1c(=O)n(Cc2ccco2)c(=N)c2c3c(sc21)COC(C)(C)C3` gave WT yeast gro inh inactive, SKKanGAS inh inactive, PHOSPHO1 inh 63, Platelet DG rel inactive, Rtt109 HAT inh inactive and TPT1 inhibitor inactive.
`O=C(NN(C(=O)c1ccccc1)c1cccs1)c1ccccc1` gave Rtt109 HAT inh inactive.
For CCCCCCCCCCC(=O)NNC(=O)c1c(O)c2ccccc2n(CC)c1=O the results were WT yeast gro inh inactive, SKKanGAS inh 101, PHOSPHO1 inh inactive, Platelet DG rel inactive and TPT1 inhibitor inactive.
Cc1cccc(-n2nnnc2SCC(=O)c2cc(C)n(Cc3ccco3)c2C)c1 was read as WT yeast gro inh inactive, SKKanGAS inh inactive, PHOSPHO1 inh 75.9, Platelet DG rel inactive, Rtt109 HAT inh inactive and TPT1 inhibitor inactive.
`Cc1ccc(NC(=O)Cc2nc(-c3c[nH]c(C(=O)N4CCCC4)c3)cs2)c(C)c1` gave Rtt109 HAT inh inactive.
Cn1cccc1C(=O)NNC(=O)COc1ccccc1F was read as SKKanGAS inh inactive, PHOSPHO1 inh inactive, Platelet DG rel inactive, Rtt109 HAT inh inactive and TPT1 inhibitor inactive.
For CC1CCCCN1C(=O)COC(=O)c1cc(Cl)c2c(c1)OCO2 (centres undefined) the results were Rtt109 HAT inh inactive.
For CSc1ccc(Cl)c(C(=O)NCCOc2cc(C)ccc2C(C)C)c1 the results were WT yeast gro inh 62, SKKanGAS inh inactive, PHOSPHO1 inh inactive, Platelet DG rel inactive, Rtt109 HAT inh inactive and TPT1 inhibitor inactive.
For COc1ccc(CCN(C)C(=O)CSc2nc3ccccc3c(=O)n2CC2CCCO2)cc1OC (centres undefined) the results were Rtt109 HAT inh inactive.
`NC(=S)N/N=C/c1c(O)c(Br)cc2oc3c(c12)CCCC3` gave SKKanGAS inh 87, PHOSPHO1 inh inactive, Platelet DG rel inactive, Rtt109 HAT inh inactive and TPT1 inhibitor inactive.
For CCCNC(=S)Nc1cccc(C(F)(F)F)c1 the results were WT yeast gro inh inactive, SKKanGAS inh inactive, PHOSPHO1 inh inactive, Platelet DG rel inactive, Rtt109 HAT inh inactive and TPT1 inhibitor inactive.
For COc1ccc(-c2csc(NC(=O)CN3C(=O)C4CCCCC4C3=O)n2)cc1OC (centres undefined) the results were SKKanGAS inh inactive, PHOSPHO1 inh inactive, Platelet DG rel inactive, Rtt109 HAT inh inactive and TPT1 inhibitor inactive.
Screening CC1C(=O)C(C)C(c2ccc3c(c2)OCO3)NC1c1ccc2c(c1)OCO2 (centres undefined) returned WT yeast gro inh inactive, SKKanGAS inh inactive, PHOSPHO1 inh inactive, Platelet DG rel inactive, Rtt109 HAT inh inactive and TPT1 inhibitor inactive.
`COc1ccc(CCNC(=O)COC(=O)C2CC2C)cc1OC` (centres undefined) gave Rtt109 HAT inh inactive.

Screens: PubChem BioAssay, several laboratories
